Sm TGR inh: S. mansoni TGR enzyme inhibition. Q962Y6. purified TGR, DTNB reduction, TNB absorbance 405 nm. Potency, µM (series often up to 114 µM), for the others: at the highest dose activity change, negative = inhibition, usual class: inhibitors. actives 3% (n = 360,000); note: nearly all actives have a fitted effect of over 60% in size
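TGR 20 nM + NADPH 100 uM (dispensed conc.), cpd preinc 15 min RT; start with NADPH (500 uM addition) then DTNB (15 mM addition). Kinetic TNB absorbance, 405 nm filter. Four-parameter Hill fit across titration.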
AmpC no deterg: AmpC beta-lactamase inhibition without detergent; P00811; AmpC nitrocefin hydrolysis, absorbance 480 nm, 0.0001% Triton; Potency, µM (highest dose often 57.1 µM), for the others: top-dose activity change, negative = inhibition, actives largely listed as inhibitors; actives 0.52% (n = 330,000); AID 485341;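 note: plate controls were no compound for no effect and no enzyme for full effect; nearly all actives have a fitted effect of over 20% in size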
Target sequence (P00811 whole entry, looked up): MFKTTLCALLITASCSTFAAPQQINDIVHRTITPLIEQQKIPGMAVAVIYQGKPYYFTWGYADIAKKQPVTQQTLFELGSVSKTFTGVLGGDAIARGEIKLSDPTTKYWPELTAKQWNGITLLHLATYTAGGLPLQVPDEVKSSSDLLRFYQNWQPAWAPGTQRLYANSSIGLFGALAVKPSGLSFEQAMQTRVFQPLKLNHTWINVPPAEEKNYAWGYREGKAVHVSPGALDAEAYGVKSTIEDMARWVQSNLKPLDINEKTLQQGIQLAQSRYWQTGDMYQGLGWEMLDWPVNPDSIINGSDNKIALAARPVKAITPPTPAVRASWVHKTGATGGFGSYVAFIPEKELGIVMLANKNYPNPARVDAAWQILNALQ
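20 mM phosphate pH 7.0 + 0.01% (detergent screen) or 0.0001% Triton X-100; 5.3 nM AmpC reagent; cpd preinc 15 min RT; nitrocefin (800 uM stock) to start; A480 q20 s × 4 min; Activity was normalised to no-enzyme and no-compound control wells.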
AmpC detergent: blocks E. coli AmpC beta-lactamase in detergent assay | AmpC hydrolysis of nitrocefin, absorbance 480 nm, 0.01% Triton | Potency, µM (doses to about 114 µM), without a hit: top-dose activity change, negative = inhibition, most hits filed as inhibitors | actives 0.041% (n = 370,000);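 note: 0% = no-compound wells and -100% = no-enzyme wells; nearly all actives have a fitted effect of over 25% in size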
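AmpC (5.3 nM in the dispensed reagent) in 20 mM phosphate pH 7.0 with 0.01% (detergent screen) or 0.0001% Triton X-100 was preincubated with compounds for 15 min at room temperature. Nitrocefin was then added from an 800 uM solution, and hydrolysis was followed at 480 nm.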
An asterisk follows results filed as active. Rows were chosen to be rich in hits. Some 3.3% of all compounds tested hit in one or more screens of this group. Calls come from the whole dose curve; as a rule, active = well fitted curve in the direction sought with a large enough effect; inconclusive = small, poorly fitted or top-dose-only effect, or another doubt; inactive = no such curve, though single readings can be large; an effect the other way counts as inactive or inconclusive. Unless noted, % is set by controls: 0 for no effect and ±100 for the full control effect; potency is the fitted concentration of half-maximal effect.

How did COc1cc(NC(=O)c2cc(C)nc3c2c(C)nn3-c2ccccc2Cl)cc(OC)c1 do in these assays?
Sm TGR inh: -3.4%; AmpC detergent: 10.4%

How did O=C1COc2ccc(C(=O)COC(=O)c3nc(Cl)ccc3Cl)cc2N1 do in these assays?
Sm TGR inh: 14.1µM*; AmpC no deterg: -10.1%; AmpC detergent: 0.0%

How did COc1ccc(N2C(=O)CC(Nc3ccc(C(=O)O)cc3)C2=O)cc1OC (stereo not drawn) do in these assays?
Sm TGR inh: 22.4µM*; AmpC no deterg: -6.7%; AmpC detergent: -7.1%

What do the screens show for `Cc1nn(C)c(C(=O)N/N=C/c2ccccn2)c1[N+](=O)[O-]`?
Sm TGR inh: -5.8%; AmpC no deterg: 14.9%; AmpC detergent: -1.7%

What do the screens show for `CC(=O)OCCCNc1cc(SCc2ccco2)c2nonc2c1[N+](=O)[O-]`?
Sm TGR inh: 7.08µM*; AmpC no deterg: -17.8%; AmpC detergent: -8.6%

What do the screens show for `Cc1cc(NC(=O)CCc2nc3cccnc3n2Cc2cccs2)ccc1Br`?
Sm TGR inh: -10.3%; AmpC detergent: 18.1%

What do the screens show for `Oc1ccc(/C=N/N2CCN(C3c4ccccc4-c4ccccc43)CC2)cc1`?
Sm TGR inh: 0.5%; AmpC no deterg: -25.0%; AmpC detergent: 7.5%

Results for O=C(NCc1ccc(Cl)cc1)C(=O)NCC(c1ccc2c(c1)OCO2)N1CCOCC1 (stereo not drawn) ?
Sm TGR inh: 5.9%; AmpC detergent: 9.2%

How did Cn1c(SCC(=O)N2CCCc3ccccc32)ncc(C(=O)Nc2ccccc2)c1=O do in these assays?
Sm TGR inh: -30.7%; AmpC detergent: 1.1%

What do the screens show for `Cc1ccccc1C(=O)OCc1cc(=O)n2nc(C3CC3)sc2n1`?
Sm TGR inh: 5.2%; AmpC detergent: 10.5%

What do the screens show for `Cc1nc(C(=O)NCc2ccccc2)sc1C1(C)CC(c2cccc([N+](=O)[O-])c2)=NO1` (stereo not drawn)?
Sm TGR inh: 5.6%; AmpC no deterg: -20.3%; AmpC detergent: -6.8%

Results for COc1cc(C(C(=O)NC2CCCC2)N(CCO)C(=O)Cn2nnc(-c3ccc(C)o3)n2)ccc1O (stereo not drawn) ?
Sm TGR inh: 44.7µM*; AmpC no deterg: -13.2%; AmpC detergent: -2.3%

Results for CCn1ccc2cc(S(=O)(=O)N3CCCN(C(=O)Nc4ccccc4F)CC3)ccc21 ?
Sm TGR inh: -29.0%; AmpC detergent: -4.6%

Results for CCOc1ccc(S(=O)(=O)Nc2ncn[nH]2)cc1 ?
Sm TGR inh: 0.6%; AmpC no deterg: -12.0%; AmpC detergent: -13.7%

What do the screens show for `Cc1ccc(C(=O)NNC(=O)c2cc3ccccc3cc2O)cc1`?
Sm TGR inh: -9.8%; AmpC no deterg: 28.2µM*; AmpC detergent: -14.8%

What do the screens show for `CCc1ccc(NC(=O)CN2C(=O)CC(c3ccccc3)Sc3ccccc32)cc1` (stereo not drawn)?
Sm TGR inh: -10.1%; AmpC detergent: -1.4%

What do the screens show for `Cc1cc(C(=O)NCCCN2CCOCC2)n(-c2ccccc2)n1`?
Sm TGR inh: inconclusive; AmpC no deterg: 39.8µM*; AmpC detergent: inconclusive

Results for CCCCc1ccc(/C=C2\C(=O)c3ccccc3C(O)=C2C(=O)OCC)cc1 ?
Sm TGR inh: 11.2µM*; AmpC no deterg: -29.1%; AmpC detergent: 6.2%

Results for COc1cccc(NS(=O)(=O)c2ccc3[nH]cc(C(=O)NC(C)c4ccccc4)c(=O)c3c2)c1 (stereo not drawn) ?
Sm TGR inh: 5.5%; AmpC detergent: 6.0%

How did COc1ccc(NC(=O)CN(C)CC(=O)N(CC(C)C)c2c(N)n(CC(C)C)c(=O)[nH]c2=O)cc1 do in these assays?
AmpC no deterg: 8.1%

What do the screens show for `O=C(NNC1CC(=O)N(c2ccc(Br)cc2)C1=O)c1cccs1` (stereo not drawn)?
Sm TGR inh: inconclusive; AmpC no deterg: -30.8%; AmpC detergent: inconclusive

How did CCCCN1C(C)=CC(=C2C(=O)c3ccccc3C2=O)C=C1C do in these assays?
Sm TGR inh: 3.4%; AmpC no deterg: -30.9%; AmpC detergent: 7.4%

How did CN1CCN(c2ncc3c(n2)CCN(Cc2ccccc2Cl)C3)CC1 do in these assays?
Sm TGR inh: -5.7%; AmpC detergent: -4.2%

Results for O=C(/C=C/c1ccco1)N(Cc1cccc(Cl)c1)C1CCS(=O)(=O)C1 (stereo not drawn) ?
Sm TGR inh: 2.82µM*; AmpC no deterg: 15.4%; AmpC detergent: inconclusive

How did COc1cc2c(C(=O)N(C)c3cccc(C(F)(F)F)c3)cn(CC(C)C)c(=O)c2cc1OC do in these assays?
Sm TGR inh: 1.5%; AmpC detergent: 1.3%

What do the screens show for `COc1ccc(C(=O)/C=C/Nc2ccc([N+](=O)[O-])cc2C)c(OC)c1`?
Sm TGR inh: 3.0%; AmpC no deterg: 1.26µM*; AmpC detergent: 0.6%

How did COc1ccc(OC)c(CNC(=O)c2cc3ccc4cccnc4c3[nH]2)c1 do in these assays?
Sm TGR inh: 30.2%; AmpC detergent: 11.8%

How did CC(C)(C)c1ccc(Oc2ccc(NC(=O)c3ccccc3C(=O)O)cn2)cc1 do in these assays?
Sm TGR inh: inconclusive; AmpC no deterg: -19.0%; AmpC detergent: 0.9%

How did Cc1ccc(NC(=O)C2CCC(CNS(=O)(=O)c3csc(C(N)=O)c3)CC2)cc1Cl (stereo not drawn) do in these assays?
Sm TGR inh: 0.7%; AmpC detergent: 4.8%

How did COc1ccc(C2Nc3ccccc3-n3c(-c4ccccc4)c4c(=O)n(C)c(=O)n(C)c4c32)cc1 (stereo not drawn) do in these assays?
Sm TGR inh: -18.3%; AmpC detergent: 4.0%

Results for CCOc1cc(CN2CCSCC2)ccc1O ?
Sm TGR inh: 39.8µM*; AmpC no deterg: -31.7%; AmpC detergent: inconclusive

What do the screens show for `CCOC(=O)c1ccc(CN(Cc2ccc(F)cc2)S(=O)(=O)c2cc(C(=O)Nc3cccc(C(F)(F)F)c3)ccc2F)cc1`?
Sm TGR inh: 2.4%; AmpC detergent: -5.0%

How did Cc1ccc(NC(=O)CNC(=O)OCc2ccccc2)cc1C do in these assays?
Sm TGR inh: 0.112µM*; AmpC no deterg: -7.3%; AmpC detergent: 2.6%

What do the screens show for `N#Cc1nc(-c2ccco2)oc1N1CCCC1`?
Sm TGR inh: 4.7%; AmpC no deterg: -21.1%; AmpC detergent: inconclusive

How did Cc1nnc(NC(=O)CCCCCN2C(=O)C3C4C=CC(C4)C3C2=O)s1 (stereo not drawn) do in these assays?
Sm TGR inh: -0.4%; AmpC no deterg: 6.31µM*; AmpC detergent: inconclusive

What do the screens show for `CCc1ccccc1NC(=O)C(=O)NCC(c1cccnc1)N1CCc2ccccc21` (stereo not drawn)?
Sm TGR inh: -5.3%; AmpC detergent: 10.8%

Results for CC(C)Sc1ncc(Cl)c(C(=O)Nc2ccc(S(=O)(=O)N(C)c3ccccc3)cc2)n1 ?
Sm TGR inh: -9.7%; AmpC detergent: 1.4%

Results for CCc1nc(Nc2ccc(N3CCN(C(C)=O)CC3)cc2)c2oc3ccccc3c2n1 ?
Sm TGR inh: -31.6%; AmpC no deterg: 183.1%; AmpC detergent: 35.5µM*

Results for CCC(Nc1ccc(-c2nc(-c3ccco3)no2)cc1[N+](=O)[O-])c1ccccc1 (stereo not drawn) ?
Sm TGR inh: -15.1%; AmpC detergent: -2.3%

Results for COc1cc2c(cc1OC)C1=C(C#N)CCC(=NC(=O)c3ccc(Cl)cc3)N1CC2 ?
Sm TGR inh: 9.9%; AmpC no deterg: -8.9%; AmpC detergent: -1.8%

Results for N#Cc1c(/N=C/c2c(O)n(Cc3ccco3)c(=O)[nH]c2=O)sc2c1CCCC2 ?
Sm TGR inh: 89.1µM*; AmpC no deterg: -34.9%; AmpC detergent: inconclusive

How did COc1cccc(NC(=O)Cn2c(=O)n(-c3cccc(OC)c3)c(=O)c3sc4ccccc4c32)c1 do in these assays?
Sm TGR inh: -7.9%; AmpC detergent: -8.8%
